# High-throughput results deposited in PubChem by National Center for Advancing Translational Sciences (NCATS).
# TGFb SMAD3 inh: qHTS for Inhibitors of TGF-b; actives 1.2% (n = 410,000); Potency, µM (top dose mostly 46.1 µM), for inactives: top-dose activity, negative = inhibition, hits mostly inhibitors; HepG2 CAGA-GFP TGF-b/SMAD3 reporter, GFP fluorescence, 18 h; TGF-beta stimulated, 500 pg/mL final; note: potency is the fitted concentration of half-maximal effect; % is set by controls: 0 for no effect and ±100 for the full control effect; nearly all actives have a fitted effect of over 65% in size
#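 GFP signal (ex488/em500-530) from TGF-beta-stimulated HEPG2 CAGA-GFP cells, 500 pg/mL final, 18 h at 37 degrees C in DMEM plus 1% FBS, normalized to unstimulated and DMSO-stimulated controls.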
# HepG2 tox: qHTS for Inhibitors of TGF-b: Cytotox Counterscreen; HepG2 CAGA-GFP viability, ATP luminescence, 18 h; Potency, µM (titrated, usually from 46.1 µM), for inactives: at the highest dose activity change, negative = cytotoxicity, hits mostly cytotoxic; actives 0.76% (n = 410,000); AID 588856, 2011; note: potency is the fitted concentration of half-maximal effect
#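 CellTiter-Glo luminescence gave cytotoxicity after 18 hours at 37 degrees C. The cells were HepG2 CAGA-GFP in 1% FBS DMEM, stimulated with 500 pg/mL TGF-beta after compound addition. %Activity was normalised to no-cell wells (complete cell-killing) and DMSO (no toxicity), and curves were fitted and classified.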
# DT40 TDP1 no CPT: qHTS for Inhibitors of human tyrosyl-DNA phosphodiesterase 1 (TDP1): qHTS in cells in absence of CPT; DT40 Tdp1-/- hTDP1 cells, no CPT, ATP luminescence, 48 h; Potency, µM (doses to about 46.2 µM), for the others: top-dose activity change, negative = growth inhibition, actives largely listed as inhibitors; actives 15% (n = 420,000); note: potency is the fitted concentration of half-maximal effect; % is set by controls: 0 for no effect and ±100 for the full control effect; nearly all actives have a fitted effect of over 55% in size
#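 A cellular qHTS used chicken DT40 cells lacking endogenous Tdp1 but carrying stably transfected human TDP1. Compounds were applied without camptothecin, and cell growth kinetics were judged by ATP-dependent luminescence after ≥48 hr.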
# TDP1 inh: qHTS Assay for Inhibitors of Tyrosyl-DNA Phosphodiesterase (TDP1). Tyrosyl-DNA phosphodiesterase 1 (Homo sapiens), Q9NUW8. recombinant TDP1, AlphaScreen DNA substrate cleavage. Potency, µM (top dose mostly 130 µM), for the others: top-dose activity change, negative = inhibition, hits mostly inhibitors. actives 0.28% (n = 350,000); note: potency is the fitted concentration of half-maximal effect; % is set by controls: 0 for no effect and ±100 for the full control effect; nearly all actives have a fitted effect of over 40% in size
# Target sequence (Q9NUW8 whole entry, looked up): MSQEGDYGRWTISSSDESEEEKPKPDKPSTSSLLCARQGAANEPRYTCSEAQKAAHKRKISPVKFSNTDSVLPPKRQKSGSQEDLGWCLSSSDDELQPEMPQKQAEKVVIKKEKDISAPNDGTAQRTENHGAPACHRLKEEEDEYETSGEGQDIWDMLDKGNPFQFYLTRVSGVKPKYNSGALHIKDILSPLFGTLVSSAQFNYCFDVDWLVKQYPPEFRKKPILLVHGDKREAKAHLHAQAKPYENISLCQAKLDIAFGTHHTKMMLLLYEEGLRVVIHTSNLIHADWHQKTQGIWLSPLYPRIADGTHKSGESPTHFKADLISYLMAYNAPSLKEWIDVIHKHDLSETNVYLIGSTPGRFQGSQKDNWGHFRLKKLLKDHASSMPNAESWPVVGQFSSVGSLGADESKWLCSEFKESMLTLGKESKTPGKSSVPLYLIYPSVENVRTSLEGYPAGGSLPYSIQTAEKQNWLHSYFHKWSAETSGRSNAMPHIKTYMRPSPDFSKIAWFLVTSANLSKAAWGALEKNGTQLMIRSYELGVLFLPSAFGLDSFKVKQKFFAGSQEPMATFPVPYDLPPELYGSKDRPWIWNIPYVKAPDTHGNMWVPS
#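 Compounds were preincubated with Tdp1 (1 nM final) for 15 min at room temperature before substrate (15 nM final) started a 5 min reaction; beads (10 ug/ml final) were then added for 10 min before AlphaScreen detection.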
# TDP1 cell CPT: qHTS for Inhibitors of human tyrosyl-DNA phosphodiesterase 1 (TDP1): qHTS in cells in presence of CPT | chicken DT40 Tdp1-/-;hTDP1 cells + 20 nM CPT, ATP luminescence, 48 h | Potency, µM (highest dose often 46.2 µM), for the others: top-dose activity change, negative = growth inhibition, most hits filed as inhibitors | actives 12% (n = 420,000); note: potency is the fitted concentration of half-maximal effect; % is set by controls: 0 for no effect and ±100 for the full control effect; nearly all actives have a fitted effect of over 55% in size
#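 Chicken DT40 Tdp1-/- cells stably complemented with human TDP1 were seeded at 400 cells/well in medium containing 20 nM camptothecin, exposed to pin-transferred compounds, and grown at 37 °C for at least 48 hr. Viability was read as ATP luminescence.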
# IL1B secr inh: qHTS for Inhibitors of Inflammasome Signaling: IL-1-beta AlphaLISA Primary Screen; THP-1 LPS/ATP IL-1B secretion, AlphaLISA, 16 h; hits give low values; actives 4.7% (n = 360,000); activity change, % at 57.5 µM; AID 743279, 2014; in the data active = activity change below about -50%; inconclusive = mostly about -30% to -49%; note: % is set by controls: 0 for no effect and ±100 for the full control effect
#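 THP-1 cells pretreated 1 hr with compounds (up to 57.5 uM final), then stimulated with LPS (250 ng/mL final) plus ATP (1.25 mM final); secreted IL-1B measured by AlphaLISA after 16 hr, decreased signal indicating inhibition.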
# * = called active by the depositor; u = inconclusive; x = no result given; [ ] = dose if it differs, or a comment. Hits are enriched below; roughly 18% of the tested compounds scored in any of these assays. Unless noted, calls come from the whole dose curve; as a rule, active = well fitted curve in the direction sought with a large enough effect; inconclusive = small, poorly fitted or top-dose-only effect, or another doubt; inactive = no such curve, though single readings can be large; an effect the other way counts as inactive or inconclusive.
SMILES,TGFb SMAD3 inh,HepG2 tox,DT40 TDP1 no CPT,TDP1 inh,TDP1 cell CPT,IL1B secr inh
COC(=O)c1ccc(/C=N/Nc2nc(-c3ccccc3)cs2)cc1,-18%,-19%,-5%,0%,3%,11
O=C(Nc1cc(-c2ccc(Cl)cc2)no1)c1ccc(F)cc1,24%,6%,-6%,7%,-10%,x
CCn1c(/C=C/c2ccccc2Cl)nc2ccccc2c1=O,-7%,-22%,16µM*,x,u,u
C=CCN1C(=O)/C(=C2\SC(N3CCOCC3)=NC2=O)c2cc(Br)ccc21,-4%,-35%,u,6%,23µM*,16
Clc1ccc(N/N=C/c2cccnc2)cc1,16%,-36%,16µM*,8%,18µM*,-62*
O=C(C[n+]1ccncc1)c1cccc([N+](=O)[O-])c1,u,9%,-18%,x,u,x
Cc1cc(N(CCO)CCO)ccc1N=Nc1cc(F)ccc1F,1%,-23%,u,10%,u,-75*
CCCCC1=CC2=CC(=O)C(C)(OC(=O)c3ccco3)C(=O)C2=CO1 (stereo unspecified),x,x,x,3%,x,x
CC1CCc2c(sc(NC(=O)c3cccn3C)c2C(N)=O)C1 (stereo unspecified),-3%,-4%,u,2%,-25%,-6
CC(Sc1nnc2n1CCCCC2)C(=O)Nc1cccc(S(=O)(=O)N2CCOCC2)c1 (stereo unspecified),17%,-11%,10%,1%,5%,-6
O=C(Cn1nc(C(=O)O)c2ccccc2c1=O)NCc1ccco1,8%,-2%,u,0%,26µM*,6
COc1ccc(OCCCC(=O)N(C)CC(=O)Nc2ccccc2Cl)cc1,6%,1%,-11%,2%,-10%,-2
CCc1nn2c(=O)cc(COC(=O)c3ccc(NC(=O)CCc4ccccc4)cc3)nc2s1,2%,0%,9.2µM*,9%,23µM*,x
O=c1[nH]c(C2CCN(S(=O)(=O)/C=C/c3ccccc3)CC2)nc2c1nnn2Cc1ccccc1,-27%,-9%,u,x,u,u
CCCCCN(C(=O)CCC(=O)OCC(=O)c1ccc(F)c(F)c1)c1c(N)n(CCCC)c(=O)[nH]c1=O,-30%,-20%,4%,6%,-13%,5
CN(C)CCCN(C(=O)CCc1ccccc1)c1nc2c(F)cccc2s1,u,-70%,u,1%,u,u
CC1=C(C(=O)OCc2ccccc2)C(c2ccccc2OC(F)F)NC(=O)N1 (stereo unspecified),u,-15%,u,6%,29µM*,-7
[O-][N+](=Cc1ccccc1)c1ccc(Cl)cc1,u,-29%,21µM*,x,6.5µM*,-10
CN1CCN(c2ncc3nc(CCc4ccccc4)c(=O)n(C)c3n2)CC1,x,x,u,x,23µM*,x
COC(=O)c1ccccc1NC(=O)NCc1ccc2c(c1)CCN2C(=O)c1ccccc1,u,-11%,16µM*,9%,23µM*,x
CC1CC=CC2C1C(=O)N(Cc1ccccc1)C2c1ccc(/C=C/c2ccccc2)cc1F (stereo unspecified),-19%,-11%,x,4%,x,x
CCOC(=O)Cn1c(=O)c2c(nc(N3CCCCC3)n2Cc2ccccc2)n(C)c1=O,-1%,-19%,15µM*,-2%,21µM*,-1
COc1ccc(C(C(=O)NC2CCCC2)N(C(=O)c2csnn2)C2CCCC2)cc1 (stereo unspecified),34%,-7%,u,16%,4%,-9
CCCCCOc1ccc(Cn2ccnc2)cc1[N+](=O)[O-],-6%,-16%,u,5%,u,-11
Cc1ccc(C(=O)Nc2nnc(SCC(=O)N3CCCc4ccccc43)s2)cc1,-11%,-12%,u,2%,6%,0
SMILES,TGFb SMAD3 inh,HepG2 tox,DT40 TDP1 no CPT,TDP1 inh,TDP1 cell CPT,IL1B secr inh
CCOC(=O)C1CCN(C(=O)Nc2ccc(OC)c(OC)c2)CC1,-10%,-17%,-15%,-3%,2%,0
Cc1ccc(C)c(CNC(=O)c2ccc3c(c2)nc2n3CCOC2)c1,0%,1%,-23%,3%,-3%,x
Nc1nc(Cl)c(C=O)c(N2CCCCC2)n1,7%,0%,-2%,3%,0%,-95*
CNC(=O)C1CC(=O)N(CCc2ccc(OC)c(OC)c2)C(=Nc2ccc(F)cc2)S1 (stereo unspecified),19%,-1%,u,3%,7%,-77*
CCOC(=O)C1CCN(CC(C)(C)NS(=O)(=O)c2ccccc2)CC1,3%,-1%,-18%,13%,-3%,-4
COc1ccccc1Oc1nc(-c2ccccc2)cc(C)c1S(C)(=O)=O,u,-20%,18µM*,1%,u,-5
Cc1cc(C)cc(NC(=O)CSc2nc(=O)n(CCCN3CCOCC3)c3c2CCCC3)c1,-5%,-20%,u,-4%,-26%,-52*
O=C(Nc1ccc(-c2nc3ncccc3o2)cc1)c1ccc(Br)o1,3%,-12%,u,x,u,-55*
COc1cc(C(=O)C(=O)c2ccc(O)c(OC)c2)ccc1O,12%,5%,-23%,x,-5%,-1
CCC(=O)Nc1ccc(N2CCN(C(=O)c3cccs3)CC2)cc1,5%,-3%,-11%,-2%,-3%,-7
COCOCCn1cc(CN2CCS(=O)(=O)N(Cc3ccc(-c4ccc(OC)c(OC)c4)cc3)C(CC(C)C)C2=O)nn1 (stereo unspecified),18%,6%,18µM*,x,21µM*,-10
